Experimental data reported in PubChem BioAssay (Tox21).
Records with an inconclusive call do not appear. Activity calls are given as the source filed them. Calls come from the whole dose curve; as a rule, active = well fitted activation curve with a large enough effect in the repeat runs; inconclusive = weak or mixed curves; inactive = no such curve, though single readings can be large or run the other way.

Each compound was assayed against Nuclear receptor subfamily 1 group I member 2 (Homo sapiens) (UniProt O75469) (assay: Human pregnane X receptor (PXR) small molecule agonists, qHTS assay (AID 1346982; note: nearly all actives have a fitted effect of over 35% in size)). Settings: PXR-Luc HepG2, CYP3A4 luciferase reporter, 24 h; series mostly up to 92.4 µM; activation: at the top concentration.
From the text: National Center for Advancing Translational Sciences [NCATS]
NIH Chemical Genomics Center [NCGC]
U.S. Environmental Protection Agency [EPA]
National Institutes of Environmental Health Sciences [NIEHS]
National Toxicology Program [NTP]
The human pregnane X receptor (hPXR) regulates the expression of several drug metabolizing enzymes and induction of these proteins is a major mechanism for developing drug resistance in cancer. One such key enzyme catalyzing the drug metabolism is cytochrome P450 3A4 (CYP3A4). Changes in CYP3A4 expression affect drug metabolism, thereby reducing the therapeutic efficacy and altering toxicological response to a drug and which finally causes adverse drug interaction. To screen Tox21 libraries for compounds that activate hPXR-mediated CYP3A4 gene expression, PXR-Luc HepG2 cells were used.
PXR-Luc HepG2 cells were dispensed at 2,000 per well in 5uL of assay medium containing 5% charcoal-stripped FBS into white solid bottom 1536-well plates (Corning Life Sciences, Corning, NY) using a Multidrop Combi (Thermo Scientific, Waltham, MA) dispenser. The assay plates were incubated at 37 C and 5% CO2 for 5hr, and then 23nL of compounds dissolved in DMSO and positive control were transferred using a Pintool station (Wako, San Diego, CA). The assay plates were incubated at 37C and 5% CO2 for 24hr. For luciferase read, 4uL of ONE-Glo reagent (Promega Corporation, Madison, WI) was added to each well of the assay plates using Flying Reagent Dispenser (FRD, Aurora Discovery, San Diego, CA) and incubated the assay plates at room temperature for 30min. The luminescence signal was quantified using a ViewLux plate reader (Perkin Elmer, Shelton, CT).
% is set by controls: 0 for no effect and ±100 for the full control effect; potency is the fitted concentration of half-maximal effect.

Sequence of Nuclear receptor subfamily 1 group I member 2 (Homo sapiens) (O75469 whole entry, looked up): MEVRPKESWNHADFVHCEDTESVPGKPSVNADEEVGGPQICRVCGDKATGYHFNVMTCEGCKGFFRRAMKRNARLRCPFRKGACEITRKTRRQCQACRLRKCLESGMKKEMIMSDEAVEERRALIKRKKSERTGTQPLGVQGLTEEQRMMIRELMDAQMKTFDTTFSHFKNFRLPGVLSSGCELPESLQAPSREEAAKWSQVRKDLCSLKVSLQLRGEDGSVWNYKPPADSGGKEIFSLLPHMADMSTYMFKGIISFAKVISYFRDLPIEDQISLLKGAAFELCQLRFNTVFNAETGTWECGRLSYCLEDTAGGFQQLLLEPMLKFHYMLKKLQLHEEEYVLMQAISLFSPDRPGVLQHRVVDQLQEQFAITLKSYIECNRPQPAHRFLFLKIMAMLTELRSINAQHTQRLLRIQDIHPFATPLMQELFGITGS

Question: How did the “activation” value turn out when `NC(=O)NC1N=C([O][Al])NC1=O` (stereo not given) was run?
Answer: -13.7% [at 42.5 µM] (inactive)

Question: Which “activation” value does the source give for `Cc1ccc(C(=O)Nc2ccc(S(=O)(=O)O)c3cc(S(=O)(=O)O)cc(S(=O)(=O)O)c23)cc1NC(=O)c1cccc(NC(=O)Nc2cccc(C(=O)Nc3cc(C(=O)Nc4ccc(S(=O)(=O)O)c5cc(S(=O)(=O)O)cc(S(=O)(=O)O)c45)ccc3C)c2)c1` here?
Answer: -4.04% [at 42.5 µM] (inactive)

Question: `NC(=O)N[C@@H](CCC(=O)O)C(=O)O` was tested. Which “activation” value did it give?
Answer: -15.1% [at 42.5 µM] (inactive)

Question: With `CCCCN(CCC(=O)OCC)C(C)=O` as the compound, how does the “activation” value read?
Answer: 11.5% (inactive)

Question: `CC1=NS(=O)(=O)c2cc(Cl)ccc2N1` was tested. Which “activation” value did it give?
Answer: -1.51% [at 42.5 µM] (inactive)

Question: How did the “activation” value turn out when `Cc1nc2ccc(CN(C)c3ccc(C(=O)N[C@@H](CCC(=O)O)C(=O)O)s3)cc2c(=O)[nH]1` was run?
Answer: -7.22% [at 42.5 µM] (inactive)

Question: Which “activation” value does the source give for `CCCCCCCC1CCCC1=O` (stereo not given) here?
Answer: 9.28% (inactive)

Question: With `Cc1ccnc(NS(=O)(=O)c2ccc(N)cc2)n1` as the compound, how does the “activation” value read?
Answer: -6.11% [at 42.5 µM] (inactive)

Question: Which “activation” value does the source give for `CCOC(=O)OC(C)OC1=C(C(=O)Nc2ccccn2)N(C)S(=O)(=O)c2ccccc21` (stereo not given) here?
Answer: -2.99% [at 42.5 µM] (inactive)

Question: How did the “activation” value turn out when `CCNS(=O)(=O)c1ccc(C)cc1` was run?
Answer: 20.7% (inactive)

Question: With `C[N+]1(CC2COC(c3ccccc3)(c3ccccc3)O2)CCCCC1` (stereo not given) as the compound, how does the activation read?
Answer: 5.26% [at 19 µM] (inactive)

Question: For `C=C(C)C(=O)OCCOCCOCCOCCOC(=O)C(=C)C`, which “activation” value is on record?
Answer: -8.52% (inactive)

Question: `COc1cc(C(=O)NCc2ccc(OCCN(C)C)cc2)cc(OC)c1OC` was tested. Which “activation” value did it give?
Answer: 14.5% [at 42.5 µM] (inactive)

Question: For `CC1OC1C1CCC2(C)OC2C1` (stereo not given), which “activation” value is on record?
Answer: 25.8% (inactive)

Question: Which “activation” value does the source give for `CCCCCC(C)N` (stereo not given) here?
Answer: -9.53% [at 42.5 µM] (inactive)

Question: For `C=CCCCCCCCCC(=O)OCC`, which “activation” value is on record?
Answer: 7.15% (inactive)

Question: Which “activation” value does the source give for `CC(C)CCCO` here?
Answer: -3.31% (inactive)

Question: Which “activation” value does the source give for `CC(=O)NC(=O)c1ccccc1O` here?
Answer: -3.57% [at 42.5 µM] (inactive)

Question: For `CO/N=C(\C(=O)N[C@@H]1C(=O)N2C(C(=O)O)=C(CSc3nc(=O)c(O)nn3C)CS[C@H]12)c1csc(N)n1`, which “activation” value is on record?
Answer: -3.54% [at 42.5 µM] (inactive)

Question: `CCN1CCOCC1` was tested. Which “activation” value did it give?
Answer: 5.56% (inactive)

Question: For `CC[N+](CC)(CC)CCOc1cccc(OCC[N+](CC)(CC)CC)c1OCC[N+](CC)(CC)CC`, which “activation” value is on record?
Answer: -1.84% [at 42.5 µM] (inactive)

Question: With `CCCCCCC1CCC(=O)O1` (stereo not given) as the compound, how does the “activation” value read?
Answer: -2.07% (inactive)

Question: Which “activation” value does the source give for `CCCCS(=O)(=O)N[C@@H](Cc1ccc(OCCCCC2CCNCC2)cc1)C(=O)O` here?
Answer: -4.39% [at 42.5 µM] (inactive)

Question: For `C=CCOCC(O)CO` (stereo not given), which “activation” value is on record?
Answer: 1.73% (inactive)

Question: With `CC(C)(C#N)Nc1nc(Cl)nc(NC2CC2)n1` as the compound, how does the Potency read?
Answer: 27.3 µM (active)

Question: Which “activation” value does the source give for `O=S(=O)(O)c1cc(O)c(O)c(S(=O)(=O)O)c1` here?
Answer: 11% (inactive)

Question: `Nc1c2c(nc3c1CCC3)CCCC2` was tested. Which “activation” value did it give?
Answer: -6.52% [at 42.5 µM] (inactive)

Question: For `CCCCc1nc(Cl)c(CO)n1Cc1ccc(-c2ccccc2-c2nn[nH]n2)cc1`, which “activation” value is on record?
Answer: 8.32% [at 42.5 µM] (inactive)

Question: Which Potency does the source give for `CCOC(=O)C1=NOC(c2ccccc2)(c2ccccc2)C1` here?
Answer: 68.6 µM (active)

Question: Which Potency does the source give for `CC(=O)c1ccccc1[N+](=O)[O-]` here?
Answer: 30.1 µM (active)

Question: `CC(CC=O)CC(C)(C)C` (stereo not given) was tested. Which Potency did it give?
Answer: 54.5 µM (active)

Question: `CCCCCCCCCCOc1cc2c(=O)c(C(=O)OCC)c[nH]c2cc1OCC` was tested. Which activation did it give?
Answer: -4.21% [at 8.39 µM] (inactive)

Question: How did the “activation” value turn out when `FB(F)F` was run?
Answer: 3.98% (inactive)

Question: For `C=CN1CCCCCC1=O`, which “activation” value is on record?
Answer: 7.55% (inactive)

Question: `CCCCCC(=O)OCCc1ccccc1` was tested. Which “activation” value did it give?
Answer: 10.7% (inactive)

Question: For `Cc1cc(C)c(N=Nc2c(O)c(S(=O)(=O)O)cc3cc(S(=O)(=O)O)ccc23)cc1C`, which activation is on record?
Answer: -9.92% [at 8.39 µM] (inactive)

Question: How did the “activation” value turn out when `C1CCC2(CCCCO2)OC1` was run?
Answer: -2.28% (inactive)

Question: For `CCCCCCC#CC(=O)OC`, which “activation” value is on record?
Answer: 5.34% (inactive)

Question: How did the “activation” value turn out when `CNCCO` was run?
Answer: -35.5% (inactive)

Question: Which “activation” value does the source give for `O=C(O)Cc1csc(-c2ccc(Cl)cc2)n1` here?
Answer: -3.68% [at 42.5 µM] (inactive)
